# Data: PubChem BioAssay
# The source made the active and inactive calls.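 The calls were made as follows: active = compounds whose cell count with miR-34 switched on is under 0.7 times the count with it off; inactive = the rest.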
# Assay: viability loss with induced miR-34 in A549 – imaging, A549 dox-inducible miR-34, nuclei and caspase counts, primary screen (AID 1347080); also: test concentration not given here
# Details: A549 miR-34 inducible, Hoechst nuclei count, 48 h; stronger effect = lower value; cell number ratio, induced over uninduced
row,Structure (SMILES),fold change
1,CCCCCC(=O)CC[C@H]1C=CC(=O)[C@@H]1C/C=C\CCCC(=O)O,0.899 (inactive)
2,CCCCC[C@@](C)(O)/C=C/[C@H]1[C@H](O)CC(=O)[C@@H]1C/C=C\CCCC(=O)O,1.04 (inactive)
3,O=C(NCc1ccncc1)C12CC3CC(C1)CC(c1ccc(Cl)cc1)(C3)C2,0.915 (inactive)
4,O=C1OC2(c3ccc(O)cc3Oc3cc(Oc4ccc(O)cc4)ccc32)c2ccccc21 (centres undefined),0.956 (inactive)
5,CCCCCCCCCCCCCC(=O)O,1.04 (inactive)
6,FC(F)(F)c1ccc(/C=C/c2cc(Cl)cc(Cl)c2)cc1,1.01 (inactive)
7,O=C(O)CCC/C=C\C[C@@H]1[C@@H](/C=C/[C@@H](O)COc2ccccc2)[C@H](O)C[C@@H]1O,0.956 (inactive)
8,O=C1O/C(=C/Br)CC[C@H]1c1cccc2ccccc12,1.14 (inactive)
9,CC(C)c1cc2c(c(O)c1O)C13CCCC(C)(C)C1CC2OC3=O (centres undefined),0.942 (inactive)
10,O=c1[nH]cc(CO)c(=O)[nH]1,1.01 (inactive)
11,COc1ccc(/C=C/c2cc(Cl)cc(Cl)c2)cc1,1.04 (inactive)
12,CCCCCCCCCCCCCCCCC/C=C/C(=O)O,0.976 (inactive)
13,CCCCCC/C=C/C=C\CCCCCCCC(=O)O,0.985 (inactive)
14,O=C(O)CCC/C=C\C[C@H]1C(=O)C=C[C@@H]1CC[C@@H](O)CCc1ccccc1,0.93 (inactive)
15,O=C(CCc1ccc(O)c(O)c1)N[C@@H](CC(=O)OCc1ccccc1)C(=O)OCc1ccccc1,1.01 (inactive)
16,O=C(O)CCC/C=C\C[C@H]1[C@@H](O)CC(=O)[C@@H]1/C=C/[C@@H](O)COc1cccc(C(F)(F)F)c1,1.01 (inactive)
17,O=C(O)CCC/C=C\C[C@@H]1[C@@H](/C=C/[C@@H](O)Cc2ccccc2)[C@H](O)C[C@@H]1O,0.969 (inactive)
18,CCCCC[C@H](O)/C=C/[C@H]1[C@H](O)CC(=O)[C@@H]1C/C=C\CCCC(=O)NC(CO)CO,1.04 (inactive)
19,CCCCC[C@](C)(O)/C=C/[C@@H]1[C@@H](C/C=C\CCCC(=O)OC)[C@@H](O)C[C@H]1O,0.977 (inactive)
20,CCCCC/C=C/C=C1/C(=O)C[C@H](O)[C@@H]1C/C=C\CCCC(=O)O,1.04 (inactive)
21,CC(C)CCCC(C)CCCC(C)CCCC(C)CC(=O)O (centres undefined),0.992 (inactive)
22,CC(C)OC(=O)CCC/C=C\C[C@@H]1[C@@H](/C=C/[C@H](O)C2Cc3ccccc3C2)[C@@H](F)C[C@@H]1O,0.981 (inactive)
23,CCCCC/C=C\C/C=C\C/C=C\CCCC/C=C\CCC(=O)O,0.938 (inactive)
24,CCCCCCCCCC(=O)N[C@@H](CN1CCOCC1)[C@@H](O)c1ccccc1,0.924 (inactive)
25,CCCCCCCCCCCCCCCCOC[C@H](COP(=O)([O-])OCC[N+](C)(C)C)OC(=O)CCC,0.868 (inactive)

# Same assay, conditions: A549 miR-34 inducible, Hoechst nuclei count, 48 h; measured here: relative caspase fold change +Dox/-Dox
row,Structure (SMILES),fold change
1,CC#CCC(C)[C@H](O)/C=C/[C@@H]1[C@H]2C/C(=C\CCCC(=O)O)C[C@H]2C[C@H]1O (some centres undefined),1.12
2,CCCCCCCCCCCCCCCCOC[C@H](COP(=O)([O-])OCC[N+](C)(C)C)OC,1.27
3,CC(C)CCOc1ccc(N)cc1,2.13
4,O=C(O)CCC/C=C\C[C@@H]1[C@@H](/C=C/[C@H](O)COc2cccc(C(F)(F)F)c2)[C@H](O)C[C@@H]1O,0.987
5,CN(C)C(=O)CCSC(SCCC(=O)O)c1cccc(/C=C/c2ccc3ccc(Cl)cc3n2)c1 (centres undefined),1.76
6,COc1ccc2c(c1)c(CC(=O)NCCc1ccccc1)c(C)n2C(=O)c1ccc(Cl)cc1,0.638
7,CC/C=C\C/C=C\C/C=C\C/C=C\CCCCCCC(=O)OCC,2.1
8,CCNC(=O)CCC/C=C\C[C@@H]1[C@@H](CC[C@@H](O)CCc2ccccc2)[C@H](O)C[C@@H]1O,1.65
9,CCCCCCC(Sc1nc(Cl)cc(NCc2ccc(-c3ccccc3)cc2)n1)C(=O)O (centres undefined),1.34
10,CCCCC/C=C\C=C\CCCCCCCCC(=O)O,1.02
11,C=C1C[C@H](O)[C@H](C/C=C\CCCC(=O)O)[C@H]1/C=C/[C@@H](O)CCCCC,1.72
12,CCCCCC(=O)OC[C@H](CO)OC(=O)CCCCC,0.528
13,C=C1O[C@@](CO)(n2cnc3c(N)ncnc32)[C@H](O)[C@@H]1O,1.1
14,COc1ccc(/C=C/c2cc(O)cc(O)c2)cc1O,0.703
15,CCCCCC(=O)CC[C@H]1C=CC(=O)[C@@H]1C/C=C\CCCC(=O)O,1.77
16,CCCCC[C@@](C)(O)/C=C/[C@H]1[C@H](O)CC(=O)[C@@H]1C/C=C\CCCC(=O)O,1.07
17,O=C(NCc1ccncc1)C12CC3CC(C1)CC(c1ccc(Cl)cc1)(C3)C2,1.12
18,O=C1OC2(c3ccc(O)cc3Oc3cc(Oc4ccc(O)cc4)ccc32)c2ccccc21 (centres undefined),1.49
19,CCCCCCCCCCCCCC(=O)O,1.03
20,FC(F)(F)c1ccc(/C=C/c2cc(Cl)cc(Cl)c2)cc1,0.839

row,Structure (SMILES),fold change
1,O=C(O)CCC/C=C\C[C@@H]1[C@@H](/C=C/[C@@H](O)COc2ccccc2)[C@H](O)C[C@@H]1O,1.11
2,O=C1O/C(=C/Br)CC[C@H]1c1cccc2ccccc12,0.781
3,CC(C)c1cc2c(c(O)c1O)C13CCCC(C)(C)C1CC2OC3=O (centres undefined),1.02
4,O=c1[nH]cc(CO)c(=O)[nH]1,1.05
5,COc1ccc(/C=C/c2cc(Cl)cc(Cl)c2)cc1,0.753
6,CCCCCCCCCCCCCCCCC/C=C/C(=O)O,0.547
7,CCCCCC/C=C/C=C\CCCCCCCC(=O)O,0.691
8,O=C(O)CCC/C=C\C[C@H]1C(=O)C=C[C@@H]1CC[C@@H](O)CCc1ccccc1,1.2
9,O=C(CCc1ccc(O)c(O)c1)N[C@@H](CC(=O)OCc1ccccc1)C(=O)OCc1ccccc1,0.94
10,O=C(O)CCC/C=C\C[C@H]1[C@@H](O)CC(=O)[C@@H]1/C=C/[C@@H](O)COc1cccc(C(F)(F)F)c1,1.13
11,O=C(O)CCC/C=C\C[C@@H]1[C@@H](/C=C/[C@@H](O)Cc2ccccc2)[C@H](O)C[C@@H]1O,1.42
12,CCCCC[C@H](O)/C=C/[C@H]1[C@H](O)CC(=O)[C@@H]1C/C=C\CCCC(=O)NC(CO)CO,1.67
13,CCCCC[C@](C)(O)/C=C/[C@@H]1[C@@H](C/C=C\CCCC(=O)OC)[C@@H](O)C[C@H]1O,1.61
14,CCCCC/C=C/C=C1/C(=O)C[C@H](O)[C@@H]1C/C=C\CCCC(=O)O,1.03
15,CC(C)CCCC(C)CCCC(C)CCCC(C)CC(=O)O (centres undefined),0.832
16,CC(C)OC(=O)CCC/C=C\C[C@@H]1[C@@H](/C=C/[C@H](O)C2Cc3ccccc3C2)[C@@H](F)C[C@@H]1O,2.25
17,CCCCC/C=C\C/C=C\C/C=C\CCCC/C=C\CCC(=O)O,0.754
18,CCCCCCCCCC(=O)N[C@@H](CN1CCOCC1)[C@@H](O)c1ccccc1,0.927
19,CCCCCCCCCCCCCCCCOC[C@H](COP(=O)([O-])OCC[N+](C)(C)C)OC(=O)CCC,0.912
